Laboratory results taken from PubChem BioAssay (Tox21).
Values joined by “and” are separate entries in the source; they are usually repeats but may differ in a detail not shown here. Equal entries are not always repeated. A number with no mark means an inactive call. A call without a number means that no potency is given here. Active and inactive are the calls of the source. The call rests on the fitted dose curve; in most records, active means well fitted curve in the direction sought with a large enough effect in the signal ratio in the repeat runs (not every such curve was filed as active); inconclusive means weak or mixed curves, or effect the other way; inactive means no such curve, though single readings can be large or run the other way; the % refers to the signal ratio.

biological target: Estrogen receptor (Homo sapiens) (UniProt P03372); assay: qHTS assay to identify small molecule antagonists of the estrogen receptor alpha (ER-alpha) signaling pathway (AID 743069); conditions: HEK293 ER-alpha-UAS-bla, beta-lactamase ratio, antagonist mode; series mostly up to 69.4 µM
Sequence (P03372 whole entry, looked up): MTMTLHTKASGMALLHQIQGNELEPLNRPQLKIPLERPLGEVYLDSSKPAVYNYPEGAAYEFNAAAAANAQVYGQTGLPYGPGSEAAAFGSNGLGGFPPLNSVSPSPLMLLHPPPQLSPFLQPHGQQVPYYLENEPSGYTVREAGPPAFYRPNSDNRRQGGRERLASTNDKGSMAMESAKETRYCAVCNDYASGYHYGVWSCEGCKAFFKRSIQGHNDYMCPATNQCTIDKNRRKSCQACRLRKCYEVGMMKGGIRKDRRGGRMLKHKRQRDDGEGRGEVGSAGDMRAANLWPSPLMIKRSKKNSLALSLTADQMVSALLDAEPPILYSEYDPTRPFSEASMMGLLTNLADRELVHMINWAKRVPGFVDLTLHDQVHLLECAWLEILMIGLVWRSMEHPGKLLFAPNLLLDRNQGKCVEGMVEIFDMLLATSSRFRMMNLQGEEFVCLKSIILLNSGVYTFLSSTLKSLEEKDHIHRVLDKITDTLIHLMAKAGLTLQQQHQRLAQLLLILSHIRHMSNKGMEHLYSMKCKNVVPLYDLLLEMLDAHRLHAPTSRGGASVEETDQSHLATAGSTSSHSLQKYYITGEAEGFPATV
Source text: National Center for Advancing Translational Sciences [NCATS]
NIH Chemical Genomics Center [NCGC]
U.S. Environmental Protection Agency [EPA]
National Institutes of Environmental Health Sciences [NIEHS]
National Toxicology Program [NTP]
U.S. Food and Drug Administration [FDA]
Estrogen receptor (ER), a nuclear hormone receptor, plays an important role in development, metabolic homeostasis and reproduction. Two subtypes of ER, ER-alpha and ER-beta have similar expression patterns with some uniqueness in both types. Endocrine disrupting chemicals (EDCs) and their interactions with steroid hormone receptors like ER causes disruption of normal endocrine function. To identify the compounds that inhibit ER signaling, an ER-alpha-UAS-bla GripTiteTM cell line (Invitrogen, Carlsbad, CA, USA) containing a beta-lactamase reporter gene under the control of an Upstream Activator Sequence (UAS) stably integrated into HEK293 cells was used to screen the Tox21 10K compound library.
Tox21 Assay Protocol Summary:
ER-alpha-bla cells were cultured in assay medium containing 2% charcoal stripped FBS overnight in the culture flasks before the assay was performed. The cells were dispensed at 5,000 cells/5 uL of assay medium per well into black wall/clear-bottom 1536-well plates using a Multidrop Combi (ThermoFisher Scientific, Waltham, MA) dispenser. After the assay plates were incubated at a 37C and 5% CO2 for 4 hr, 23 nL of compounds dissolved in DMSO, positive controls or DMSO only was transferred to the assay plate by a Pintool station (Kalypsys, San Diego, CA), followed by addition of 1 uL of 17beta-estradiol in assay medium using a Flying Reagent Dispenser (Aurora Discovery, San Diego, CA). The plates were incubated at 37C and 5% CO2 for 18 hr. Then 1 uL of LiveBLAzerTM B/G FRET substrate was added using a Flying Reagent Dispenser, the plates were incubated at room temperature for 2 hours, and fluorescence intensity was measured by an Envision plate reader (PerkinElmer, Shelton, CT).
Potency means the concentration at half of the fitted maximal effect.

Row | Compound | Potency | activity, negative = inhibition
1 | CNC(=O)CN(CCN(CCN(CC(=O)[O-])CC(=O)NC)CC(=O)[O-])CC(=O)[O-].O.[Gd+3] | inactive | –
2 | CCCCCCCCCCCCCCCCOS(=O)(=O)O | inactive | –
3 | NC(=O)C(c1ccccc1)(c1ccccc1)[C@@H]1CCN(CCc2ccc3c(c2)CCO3)C1 | inactive | –
4 | CCO[C@H](Cc1ccc(OCCc2ccc(OS(C)(=O)=O)cc2)cc1)C(=O)O | inactive | –
5 | CC(CC=O)c1ccccc1 (stereo not given) | inactive | –
6 | CCCCCCCCCCO[C@@H]1O[C@H](CO)[C@@H](O)[C@H](O)[C@H]1O | inactive | –
7 | O=C1c2ccccc2S(=O)(=O)N1CCCCN1CCN(c2ncccn2)CC1 | inactive | –
8 | CCCCCCCCCOS(=O)(=O)O | inactive | –
9 | O=C(O)c1ccc(S(=O)(=O)O)cc1C(=O)O | inactive | –
10 | Cc1cccc(C)c1OCC(=O)N[C@@H](Cc1ccccc1)[C@@H](O)C[C@H](Cc1ccccc1)NC(=O)[C@H](C(C)C)N1CCCNC1=O | 21.3 µM [inconclusive] (active) | –
11 | CCO[Si](CCCCl)(OCC)OCC | inactive | –
12 | CC(=O)OC[C@H]1O[C@@H](n2ncc(=O)[nH]c2=O)[C@H](OC(C)=O)[C@@H]1OC(C)=O | 2.68 µM [inconclusive] (active) | –
13 | C[Si](C)(CCCN)O[Si](C)(C)CCCN | inactive | –
14 | Clc1ccc2c(c1)CCc1cccnc1C2=C1CCNCC1 | inactive | –
15 | CCCCCCCCCCCc1ccccc1 | inactive | –
16 | CCCCCCCCO[C@@H]1O[C@H](CO)[C@@H](O)[C@H](O)[C@H]1O | inactive | –
17 | C[C@@H](c1ncncc1F)C(O)(Cn1cncn1)c1ccc(F)cc1F (stereo not given in full) | inactive | –
18 | Cc1c(N)cccc1[N+](=O)[O-] | inactive | –
19 | O=C(OCCCCCCOC(=O)c1ccccc1)c1ccccc1 | inactive | –
20 | CN1CCN(C(c2ccccc2)c2ccccc2)CC1 | inactive | –

Row | Compound | Potency | activity, negative = inhibition
21 | CC1=CC[C@H](C(C)C)C=C1 | inactive | –
22 | C/C=C/C(=O)CC | – | 9.39% [at 15 µM]
23 | c1ccc(CNCCNCc2ccccc2)cc1 | inactive | –
24 | NCc1ccccc1Sc1ccccc1CO | inactive | –
25 | O=C(CS)Nc1ccccc1 | 15.1 µM [inconclusive] (active) | –
26 | c1ccc(C(O[C@H]2CCCN(CCc3ccc4c(c3)OCO4)C2)c2ccccc2)cc1 | inactive | –
27 | COc1cc2nc(N(C)CCCNC(=O)C3CCCO3)nc(N)c2cc1OC (stereo not given) | inactive | –
28 | C=CC(=O)OCCOCCOCCOCCOC(=O)C=C | 62 µM [inconclusive] (active) and 61.1 µM [inconclusive] (active) | –
29 | c1ccc(-c2ccccn2)nc1 | inactive | –
30 | OCCNCc1ccccc1 | inactive | –
31 | COc1cc(C(=O)OCCCN2CCCN(CCCOC(=O)c3cc(OC)c(OC)c(OC)c3)CC2)cc(OC)c1OC | inactive | –
32 | CNCCCN1c2ccccc2CCc2ccccc21 | inactive | –
33 | Cc1oc2c(NC(=O)c3c(Cl)cccc3Cl)cccc2c1C(C)(C)O | 43.6 µM [inhibitor] (active) | –
34 | C=C(C)C(=O)OCCOCC | inactive | –
35 | COC(C)OC | inactive | –
36 | C[N+](C)(C)CCOC(=O)CCC(=O)OCC[N+](C)(C)C | inactive | –
37 | C[C@@H]1C[C@H]2O[C@@]3(O[C@@H]2C(C)(C)O)[C@H](O)[C@@]2(C)[C@@H]4CC[C@H]5C(C)(C)[C@@H](O[C@@H]6OC[C@@H](O)[C@H](O)[C@H]6O)CC[C@@]56C[C@@]46CC[C@]2(C)[C@@H]13 | inactive | –
38 | CCCCCCCCCCCCCCOS(=O)(=O)O | inactive | –
39 | CCCn1cnc2c1c(=O)n(CCCCC(C)=O)c(=O)n2C | inactive | –
40 | CN1C[C@H]2c3ccccc3Oc3ccc(Cl)cc3[C@@H]2C1 | inactive | –
